# Data reported in PubChem BioAssay (NCATS).
# Several values for one entry are separate records, joined by “and”; a condition that tells them apart may be missing. Identical values can stand only once. Results filed as inconclusive are left out. Values without a mark were called inactive. Activity calls are given as the source filed them. The call rests on the fitted dose curve; in most records, active means well fitted curve in the direction sought with a large enough effect; inconclusive means small, poorly fitted or top-dose-only effect, or another doubt; inactive means no such curve, though single readings can be large; an effect the other way counts as inactive or inconclusive.
# Experiments:
# astro = control astrocytes; test: Drug repurposing screens with cells derived from glioblastoma tumor samples (AID 1345199); conditions: viability, ATP luminescence, 48 h; series mostly up to 45.9 µM; further: nearly all actives have a fitted effect of over 40% in size; on activity, negative = cell killing: on the % scale 0 is the no-effect control and ±100 the full control effect
# Procedure, shortened: (§1)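 Four patient lines of CD133+ GBM neurospheres were screened at several concentrations; hits were retested in those lines plus three slower-growing GBM lines, using 48-hour treatment and ATP-based viability.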
# [1] = as above; conditions: GBM patient neurospheres viability, ATP luminescence, 48 h
# Procedure, shortened: as §1
# [2] = qHTS assay to identify inhibitors of the type 1 interferon - major histocompatibility complex class I in skeletal muscle: Counter screen cell viability and HiBit confirmation (AID 1347412); conditions: iHSKM muscle cells + IFN-b, HiBiT or CellTiter-Glo, 24 h; further: nearly all actives have a fitted effect of over 60% in size
# Procedure, shortened: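 HLA-B*08:01–HiBiT knock-in immortalized human myoblasts (C25cl48) stimulated with 4.0 ng/ml human IFN-beta and dosed with compound in a 12-point 1:3 titration (top final 46 uM). After 24 hrs at 37 C, HiBiT lytic luminescence or CellTiter Glo ATP read out.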
# [3] = at 45.9 µM (top of the series), tumour line B
# [4] = at 45.9 µM (top of the series), tumour line D
# [5] = at 46.1 µM (top of the series), tumour line C
# Potency means the concentration at half of the fitted maximal effect.
structure (smiles),measurement,setting,value
CON=C1C[C@]2(C[C@@H]3C[C@@H](C/C=C(\C)C[C@@H](C)/C=C/C=C4\CO[C@@H]5[C@H](O)C(C)=C[C@@H](C(=O)O3)[C@]45O)O2)O[C@H](/C(C)=C/C(C)C)[C@H]1C,Potency,astro,17.8 µM (active) and 20 µM (active)
Cc1c(O)cc2c(c1C)O[C@](C)(CCC[C@H](C)CCC[C@H](C)CCCC(C)C)CC2,Potency,astro,inactive
CCOC(=O)Nc1ccc2c(c1)N(C(=O)CN(C)C)c1ccccc1CC2,"activity, negative = cell killing","[1]; at 99.2 µM (top of the series), tumour line C",-30.7%
same,Potency,[1]; tumour line A,44.7 µM (active)
same,Potency,[1]; tumour line D,56.2 µM (active)
same,Potency,astro,inactive
C=C1C(=C/C=C2\CCC[C@]3(C)[C@@H]([C@H](C)CCCC(C)(C)O)CC[C@@H]23)C[C@@H](O)C[C@@H]1O,"activity, negative = cell killing",[1]; [3],-26.6%
same,Potency,[1]; tumour line A,17.8 µM (active)
same,Potency,[1]; tumour line D,20 µM (active)
same,Potency,astro,22.4 µM (active)
CC(=O)O[C@H]1CC[C@@]2(C)C(=CC[C@H]3[C@@H]4CC[C@H](C(C)=O)[C@@]4(C)CC[C@@H]32)C1,"activity, negative = cell killing",[1]; [3],-9.15%
same,"activity, negative = cell killing",[1]; [4],-28.1%
same,"activity, negative = cell killing",[1]; [5],-12%
same,Potency,astro,inactive
COC(=O)C[C@](O)(CCCC(C)(C)O)C(=O)O[C@@H]1C(OC)=CC23CCCN2CCc2cc4c(cc2[C@H]13)OCO4 (stereo partly specified),Potency,astro,1.12 µM (active)
CC1(C)S[C@@H]2[C@H](NC(=O)[C@H](N)c3ccccc3)C(=O)N2[C@H]1C(=O)OCOC(=O)[C@@H]1N2C(=O)C[C@H]2S(=O)(=O)C1(C)C,"activity, negative = cell killing",[1]; [3],-6.39%
same,"activity, negative = cell killing",[1]; [4],-14.9%
same,"activity, negative = cell killing",[1]; [5],-15.8%
same,Potency,astro,inactive
Cc1ccc(C(=O)Nc2ccc(CN3CCN(C)CC3)c(C(F)(F)F)c2)cc1C#Cc1cnc2[nH]ncc2c1,Potency,[2]; HiBiT,0.394 µM (active)
CCOC(=O)Cc1cccc(-c2cc(CCCCCCc3ccc(O[C@H]4O[C@H](COC(C)=O)[C@@H](OC(C)=O)[C@H](OC(C)=O)[C@@H]4OC(C)=O)c(-c4cccc(CC(=O)OCC)c4)c3)ccc2O[C@H]2O[C@H](COC(C)=O)[C@@H](OC(C)=O)[C@H](OC(C)=O)[C@@H]2OC(C)=O)c1,"activity, negative = cell killing",[1]; [3],-6.7%
same,"activity, negative = cell killing",[1]; [4],-4.61%
same,"activity, negative = cell killing",[1]; [5],18%
same,Potency,astro,inactive
CCCCCCCCCCCCCCCC(=O)OC[C@H](O)[C@H]1OC(=O)C(O)=C1O,"activity, negative = cell killing",[1]; [3],-21.6%
same,"activity, negative = cell killing",[1]; [4],-24.1%
same,Potency,astro,inactive
c1ccc2c(CCC3CCNCC3)c[nH]c2c1,Potency,astro,inactive
COCCNCc1ccc(-c2cc3nccc(Oc4ccc(NC(=O)C5(C(=O)Nc6ccc(F)cc6)CC5)cc4F)c3s2)nc1,Potency,[2]; Viability,31.3 µM (active)
NC(=O)c1ccccc1Nc1ccnc(Nc2cccc(O)c2)n1,Potency,[2]; HiBiT,4.97 µM (active)
CCC(C)[C@H]1O[C@]2(C=C[C@@H]1C)C[C@@H]1C[C@@H](C/C=C(\C)[C@@H](O[C@H]3C[C@H](OC)[C@@H](O[C@H]4C[C@H](OC)[C@H](NC(C)=O)[C@H](C)O4)[C@H](C)O3)[C@@H](C)/C=C/C=C3\CO[C@@H]4[C@H](O)C(C)=C[C@@H](C(=O)O1)[C@]34O)O2 (stereo partly specified),Potency,astro,6.31 µM (active) and 20 µM (active)
